D1 potentiator: enhances dopamine response at the human D1 receptor. P21728. HEK293 TREx D1 cells, calcium flux, dopamine EC20 potentiation. potentiation, % at 10 µM. 360,000 compounds, 0.036% hits. AID 504651; in the data active = potentiation above about 30%; also: 0% is about no effect
D1 agonist: activates the human D1 dopamine receptor; P21728; HEK293 T-REx D1 cells, calcium flux, agonist mode; activation, % at 2 µM; 360,000 compounds, 1% hits; AID 504660; also: 0% is about no effect
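Tetracycline-induced HEK293 TREx D1 cells, force-coupled to calcium signalling, were dye-loaded with a no-wash calcium kit. Compound was pin-added after a 10 s baseline. Fluorescence was read kinetically at 1 cycle/s for 180 s, with calcium rises flagged as agonism.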
TRHR PAM: allosteric enhancers of human TRH receptor | P34981 | TRHR cells, fluo-8 calcium fluorescence, EC20 TRH enhancement | enhancement, % at 2 µM | 360,000 compounds, 0.66% hits | AID 493056; in the data active = enhancement above about 30%; also: 0% is about no effect
Target sequence (P34981 whole entry, looked up): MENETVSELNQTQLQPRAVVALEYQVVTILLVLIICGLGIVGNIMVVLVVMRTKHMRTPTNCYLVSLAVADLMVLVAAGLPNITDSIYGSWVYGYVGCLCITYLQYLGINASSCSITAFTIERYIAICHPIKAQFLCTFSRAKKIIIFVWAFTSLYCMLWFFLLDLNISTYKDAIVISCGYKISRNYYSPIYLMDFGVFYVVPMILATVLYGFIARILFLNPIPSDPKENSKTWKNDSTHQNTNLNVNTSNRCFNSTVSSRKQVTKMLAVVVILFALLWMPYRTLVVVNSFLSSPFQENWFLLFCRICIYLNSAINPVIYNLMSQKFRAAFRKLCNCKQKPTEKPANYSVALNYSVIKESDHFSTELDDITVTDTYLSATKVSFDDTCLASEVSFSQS
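TRHR-expressing cells loaded with fluo-8 calcium dye were read kinetically (ex 480/em 530) during compound addition, then stimulated with an EC20 of TRH (10 nM final). Enhancement of the Gq-mediated intracellular calcium response was scored.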
LDHA block: LDHA (human) enzyme inhibition | P00338 | purified LDHA, NADH/diaphorase-resazurin fluorescence; hits give low values | activity change, % (values are at about 110 or 230 µM) | 480,000 compounds, 0.15% hits | AID 1347041; in the data active = activity change below about -30%;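 also: plate controls were DMSO wells for no effect and wells without enzyme for full effect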
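LDH5 2 nM; NADH 0.06 mM, pyruvate 0.2 mM; 200 mM Tris pH 7.4, EDTA, Tween-20; 5 min RT. Detection: diaphorase 0.133 mg/mL + resazurin 37 µM, fluorescence ex540/em590 at 0 and 20 min; normalized to enzyme-free and DMSO wells.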
D1 antagonist: antagonists of human D1 dopamine receptor; activity change, negative = inhibition, % at 10 µM; HEK293 TREx D1 cells, calcium flux, dopamine EC80; hits give low values; 360,000 compounds, 3.2% hits; P21728; in the data active = activity change below about -30%; also: % is scaled to controls: 0 for no effect and ±100 for the full control effect
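Tetracycline-induced HEK293 Trex D1 cells, force-coupled to calcium, dye-loaded; compounds added and read 180 s, then EC80 dopamine added and calcium flux tracked kinetically another 180 s.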
TRHR agonist: activates the human TRH receptor | TRHR cells, calcium flux fluo-8, FDSS agonist mode | activation, % at 2 µM | 360,000 compounds, 0.18% hits | AID 493084; also: 0% is about no effect
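TRHR-expressing cells, plated overnight in medium with 10% serum, were loaded with fluo-8 calcium dye at room temperature. After a 10 s baseline, library compound was pin-added and calcium release was recorded kinetically (ex 480/em 530) as agonist response.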
Numbers without * were called inactive; · = not tested or not shown; ! = not active in a repeat. Only some compounds are listed: those with a hit (about 3.6% of all), similar ones and a draw of the others. Rule as the data show it, unless noted: active = activation above about 30%; inactive = the rest.

SMILES | D1 potentiator | D1 agonist | TRHR PAM | LDHA block | D1 antagonist | TRHR agonist
CC(=O)Nc1ccc(S(=O)(=O)Nc2ccccc2N2CCOCC2)cc1 | 1 | 3 | 34* | 3 | -22 | 0
CS(=O)(=O)c1ncc(Cl)c(C(=O)Nc2ccc(OC(F)F)cc2)n1 | -2 | 2 | -10 | -9 | -38* | 1
Cc1cccc(Oc2ncnc3oc(-c4ccccc4)cc23)c1C | -11 | 1 | -7 | -12 | -81* | 0
CCOC(=O)N1CCN(CCC(=O)c2ccc(Cl)cc2)CC1 | 0 | 3 | -2 | -9 | -8 | 0
Cc1ccc(CNC(=O)Cn2c3ncccc3c(=O)n2-c2ccc(C)cc2)cc1 | -7 | 7 | -4 | 1 | -57* | 0
NC(=O)Cc1ccc(C(=O)CSc2ccc3c(c2)OCCCO3)s1 | · | · | · | 10 | · | ·
O=C(CCc1ccccc1)N/N=C\c1cc2c(cc1Br)OCO2 | -8 | 5 | 18 | -3 | -31* | -1
CCCCCCC(=O)NNC(=O)c1c(O)c2ccccc2n(CCC)c1=O | 0 | 11 | 6 | -2 | -4 | 0
CCOC(=O)Cn1nnnc1CN(Cc1ccccc1)Cc1cc2cc(CC)ccc2[nH]c1=O | -5 | 2 | 0 | -2 | -39* | 0
Cc1nc2ccc([N+](=O)[O-])cc2c(=O)n1Cc1ccccc1Br | -9 | 5 | -2 | 3 | -43* | -1
c1cncc(-c2ccnc3ncnn23)c1 | 0 | 4 | 33* | -5 | -3 | 0
Cc1ccc(C)c(OCc2cc(C(=O)N(C)Cc3ccccn3)no2)c1 | 5 | 9 | -4 | -9 | -44* | 0
O=C(N/N=C/c1cccs1)C1CC1 | · | · | · | -14 | · | ·
NC(=O)c1cc(Cl)ccc1OCc1ccc(OC(F)(F)F)cc1 | · | · | · | 15 | · | ·
NC(=O)c1c(NC(=O)C2CCCO2)sc2c1CCCC2 (stereo unspecified) | -6 | 0 | 10 | 2 | -15 | 1
OC(CC#CCN1CCOCC1)(c1ccccc1)c1ccccc1 | -7 | -3 | -2 | -4 | -31* | 0
COc1ccc(C(NC(=O)COc2ccccc2)c2nccn2C)cc1 (stereo unspecified) | · | · | · | -7 | · | ·
CCc1[nH]c(C(=O)OCC(=O)NC2CCCCC2)c(C)c1C(=O)OC | · | · | · | -3 | · | ·
Cc1ccc(NC(=O)c2cc(S(=O)(=O)N3CCc4ccccc43)cn2C)cc1C | -8 | 7 | -2 | -11 | -45* | 0
COc1ccc(C2C(C(C)=O)=C(O)C(=O)N2c2ccc(C)c(Br)c2)c(OC)c1 (stereo unspecified) | · | · | · | -5 | · | ·
Cc1c(Cl)cccc1Nc1nc(N)nc(CSc2nc3ccccc3s2)n1 | -2 | 4 | 0 | -16 | -44*! | 1
Cn1c(N)c(C(=O)c2cc(-c3ccc(Cl)cc3)nc3ccccc23)c(=O)[nH]c1=O | · | · | · | 18 | · | ·
Cn1c(Cc2ccc3c(c2)OCO3)nnc1SCC(=O)NC1CCCC1 | -11 | 1 | -5 | · | -33* | -1
O=C(O)C/C(=C/c1ccc(Cl)cc1Cl)c1nc2ccccc2o1 | · | · | · | 2 | · | ·
O=C(O)CN1C(=O)/C(=C\c2cc(Br)ccc2OCc2ccc(F)cc2)SC1=S | -3 | 1 | -3 | -34* | -1 | 0
SMILES | D1 potentiator | D1 agonist | TRHR PAM | LDHA block | D1 antagonist | TRHR agonist
Cc1cccc(Oc2nccc(C(F)(F)F)c2C(=O)Nc2ccc(F)cc2F)c1 | 3 | 3 | 5 | -5 | -54* | 0
CCOc1ccc(NC(=O)c2n[nH]c(=O)c3ccccc23)cc1OC | · | · | · | -9 | · | ·
COc1ccc(N2C(=O)CN=C2Nc2nc(C)cc(C)n2)cc1 | 0 | 4 | 0 | -7 | -4 | -2
CCCc1nc2ccccc2n1CCOc1ccccc1 | -21 | 21 | -7 | -5 | -49* | 0
COc1ccc(OC)c(C2=C[N+](=O)C(C)(C)C(C)(C)N2[O-])c1 | 54* | 4 | 8 | -11 | -12 | 0
Cc1ccc(C2CC(=O)Oc3cc(O)ccc32)cc1 (stereo unspecified) | -5 | 5 | 1 | -1 | -30* | 3
CCOc1ccc(-c2nc(CSCC(=O)N3CCN(c4ccc(F)cc4)CC3)c(C)o2)cc1 | -5 | 4 | 0 | 5 | 3 | 0
CN1CCc2cccc3c2[C@H]1Cc1ccc(O)c(O)c1-3 | -7 | 43*! | -7 | 18 | -90* | 3
Fc1ccc(-c2nc(-c3cccs3)c(-c3cccs3)[nH]2)cc1 | 1 | 0 | -7 | 3 | -9 | 1
Cc1cccc(OCCCCCn2ccnc2)c1C | -6 | 46* | 3 | -8 | 3 | -1
O=C(CN1C(=O)c2cccnc2Oc2ccc(Cl)cc21)NCCCN1CCCCC1 | 3 | 0 | 1 | -20 | -38* | 0
Cc1ccc(NC(=O)C2=C(N3CCOCC3)c3ccccc3S2(=O)=O)cc1 | · | · | · | 1 | · | ·
COc1ccc(-c2cc(C(=O)Nc3c(C)nn(Cc4ccccc4Cl)c3C)no2)cc1OC | -15 | 10 | 3 | 0 | -40* | 0
CCCn1c(=O)c(C(=O)NNC(=O)Cc2ccccc2)c(O)c2ccccc21 | -6 | 6 | 33* | -7 | -5 | 0
CCOCCn1c(CN2CCN(C(=O)OCC)CC2)nc2c1c(=O)n(C)c(=O)n2C | · | · | · | -5 | · | ·
Cc1cc([N+](=O)[O-])nn1Cc1ccc(C(=O)N/N=C/c2ccc(F)cc2)cc1 | -4 | 0 | -4 | -8 | -4 | 0
CCN(CC(=O)NCc1cccs1)C(=O)/C=C/c1cc(OC)ccc1OC | -15 | -1 | 4 | -12 | -67* | -1
O=C(O)c1cccc(NC(=O)c2ccccc2NC(=O)c2ccccc2F)c1 | -4 | 6 | 13 | -1 | 1 | 1
O=C(NCCCN1CCN(c2ccccc2F)CC1)C1CCN(S(=O)(=O)c2cccs2)CC1 | -10 | 6 | -1 | -9 | -29 | 0
CCCCNC(=O)c1sc(=S)n2c1[nH]c(=O)c1ccccc12 | -8 | 30* | 2 | -6 | -16 | 5
COc1ccc(NC(C)=[N+](C)CCNS(=O)(=O)c2ccc(Cl)cc2)cc1Cl | -4 | 5 | -3 | -14 | 11 | 0
C=CCN1C(=O)C2(NNc3ccccc3O2)c2ccccc21 (stereo unspecified) | -1 | 45* | 8 | 15 | -22 | 8
CNC(=O)c1cccc(NC(=O)CC2C=CCC2)c1 (stereo unspecified) | · | · | · | 4 | · | ·
COc1cc(C2c3c(-c4ccccc4)n[nH]c(=O)c3Nc3nnnn32)ccc1O (stereo unspecified) | · | · | · | 8 | · | ·
CCCCCCCCCCOC(=O)Cn1c(COc2ccccc2OC)[n+](C)c2ccccc21 | 17 | 183* | -26 | 2 | -23 | -1
COc1ccc(/C=C/c2ccccc2)cc1 | · | · | · | 6 | · | ·
O=C(/C=C/c1ccccc1)NCCSCc1ccc(Cl)cc1 | -8 | 7 | -4 | -11 | -1 | 0
CC(=NCCc1c(C)[nH]c2ccc(OCc3ccccc3)cc12)C1=C(O)CC(c2ccccc2)CC1=O (stereo unspecified) | 2 | 9 | 2 | 1 | -31* | 1
CCN(CC)CCNC(=O)c1ccc(NC(=O)c2cn(-c3ccc(F)cc3)nc2-c2cccc(OC)c2)cc1 | -9 | 7 | 4 | -7 | -6 | 3

Screening data: PubChem, National Center for Advancing Translational Sciences (NCATS)
